# Measurements as given in PubChem BioAssay AID624417 (National Center for Advancing Translational Sciences (NCATS), 2012).
# In all, about 410,000 compounds went through this assay and about 6,400 (1.6%) were called active. A call without a number means that no potency is given here. Another 20% or so got no clear call; they are omitted. This is one part of a sample in which actives are shown more often than they occur. The call rests on the fitted dose curve; in most records, active means well fitted inhibition curve with a large enough effect; inconclusive means small, poorly fitted or top-dose-only effect; inactive means no such curve, though single readings can be large or run the other way.
# Target: Glucagon-like peptide 1 receptor (Homo sapiens) (UniProt P43220)
# Sequence (P43220 whole entry, looked up): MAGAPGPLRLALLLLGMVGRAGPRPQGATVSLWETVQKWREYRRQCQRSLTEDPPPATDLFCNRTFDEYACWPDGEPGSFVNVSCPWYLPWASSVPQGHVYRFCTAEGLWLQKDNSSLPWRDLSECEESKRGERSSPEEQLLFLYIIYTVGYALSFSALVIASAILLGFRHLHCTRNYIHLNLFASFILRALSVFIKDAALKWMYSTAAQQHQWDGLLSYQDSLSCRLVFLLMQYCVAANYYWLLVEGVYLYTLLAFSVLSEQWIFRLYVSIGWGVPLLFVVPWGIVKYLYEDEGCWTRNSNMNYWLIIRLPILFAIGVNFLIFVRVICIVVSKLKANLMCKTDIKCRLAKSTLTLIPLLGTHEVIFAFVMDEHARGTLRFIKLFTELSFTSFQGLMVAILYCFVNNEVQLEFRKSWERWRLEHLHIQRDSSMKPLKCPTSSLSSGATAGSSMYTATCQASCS
# Test: qHTS of GLP-1 Receptor Inverse Agonists (Inhibition Mode); further: nearly all actives have a fitted effect of over 55% in size
# Conditions: HEK293 GLP-1R CRE-luciferase, luminescence, 24 h, GLP-1R form is constitutively active; series mostly up to 38.3 µM
# Procedure, shortened: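 Seeding at 200 cells/uL, 12 h culture, 24 hr compound treatment, then luciferase reagent and a luminescence read; cells are HEK293 stably expressing a constitutively active GLP-1R plus cAMP-responsive luciferase.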
# Potency means the concentration at half of the fitted maximal effect.
row,SMILES,Potency
1,COc1ccc(C(=O)NCC2CCCO2)cc1S(=O)(=O)NCc1ccc(Cl)cc1 (stereo unspecified),inactive
2,c1ccc(CCc2nc(-c3ccncc3)no2)cc1,inactive
3,CC(C)(C)c1ccc(C(=O)NNC(=O)Cc2ccccc2)cc1,inactive
4,O=C(Nc1ccc(F)cc1)c1ccc(S(=O)(=O)NCc2cccnc2)cc1,inactive
5,COc1cccc(-c2nc(CS(=O)(=O)CC(=O)NCCc3ccc(OC)c(OC)c3)c(C)o2)c1,inactive
6,O=S1(=O)CC(N2CCN(c3ccccn3)CC2)CN1Cc1ccc(F)cc1 (stereo unspecified),inactive
7,C[C@H]1CN(c2ccc(Br)cc2)C(=O)[C@@H]1CC(=O)Nc1ccc(Br)cc1,inactive
8,CCC(=O)NC(=S)Nc1ccc(NC(=O)c2ccco2)c(Cl)c1,inactive
9,Cc1ccc(Nc2c3c(nc4ccccc24)CCC3)cc1,5.62 µM (active)
10,Cc1cccc(S(=O)(=O)N(C)C[C@H]2OCc3cnnn3CCCC(=O)N([C@@H](C)CO)C[C@H]2C)c1,inactive
11,COc1ccc(S(=O)(=O)NC(C)C)cc1C(=O)NC1CCCCC1,inactive
12,O=C(NCCCN1CCOCC1)c1cc(-c2ccc(Cl)cc2)on1,inactive
13,CCN(CC)S(=O)(=O)c1ccc(Cl)c(C(=O)NC(C)C(c2cccs2)N2CCCC2)c1 (stereo unspecified),5.62 µM (active)
14,C[C@@H]1C(c2ccc(F)cc2)=NN(c2ccc(Br)cc2)[C@H]1C(=O)N1CCOC1=O,10 µM (active)
15,CC1=NN(C(=O)Cc2ccc(C)cc2)C(O)(c2cccnc2)C1 (stereo unspecified),inactive
16,CC1CC(C)(C)n2c(O)c(N=NC(N)=S)c3cccc1c32 (stereo unspecified),5.01 µM (active)
17,N#C/C(=C(/O)COc1cccc2ccccc12)c1nc2ccccc2[nH]1,inactive
18,Cc1[nH]c2ccccc2c1C(=O)c1cc([C@H](NC(=O)OC(C)(C)C)C(C)C)sc1N,10 µM (active)
19,COc1cccc(-c2nc(CS(=O)(=O)CC(=O)N3CCN(c4cc(C)ccc4C)CC3)c(C)o2)c1,7.94 µM (active)
20,CC1(C(=O)NS(=O)(=O)c2cccc(F)c2)CCN1C(=O)c1cccc2ccccc12 (stereo unspecified),inactive
21,COc1ccc(NC(=O)COC(=O)C2COc3ccccc3O2)cc1 (stereo unspecified),inactive
22,COc1ccc(CNCCCO)cc1OC,inactive
23,Cc1cccc(N(CC(=O)N2CCCC2)S(C)(=O)=O)c1C,inactive
24,CCCCN(C)C(=O)C1CCN(Cc2ccccn2)CC1,inactive
25,COc1ccc(N2CCC(N3CCN(C)C(CCO)C3)CC2)cc1 (stereo unspecified),inactive
26,O=C(NC1CCCC1)C1c2ccccc2OCC(=O)N1Cc1ccccc1 (stereo unspecified),inactive
